# Results filed as inconclusive are left out. A number with no mark means an inactive call. The source made the active and inactive calls. The call rests on the fitted dose curve.
# Assay: qHTS assay to identify small molecule agonists of the endoplasmic reticulum stress response signaling pathway - cell viability counter screen (AID 1159517); further: nearly all actives have a fitted effect of over 50% in size
# Settings: ESRE-bla HeLa viability, CellTiter-Glo luminescence, 5 h; series mostly up to 61 µM
# Description: U.S. Tox21 Program National Center for Advancing Translational Sciences [NCATS] NIH Chemical Genomics Center [NCGC] U.S. Environmental Protection Agency [EPA] National Institutes of Environmental Health Sciences [NIEHS] National Toxicology Program [NTP] U.S. Food and Drug Administration [FDA] Tox21 Assay Overview: Endoplasmic Reticulum (ER) plays an important role in cellular signaling, protein folding/maturation, stress response, lipid biosynthesis, calcium storage and release etc. Under stress conditions, proteins in ER misfold or unfold, and leading to the expression of ER stress responsive genes. ER stress has been associated with a variety of pathophysiological conditions such as cancer, inflammation, neurodegenerative diseases, diabetes, ischemic heart disease etc. To identify the compounds that induce ER stress response, an ER stress reporter cell line, CellSensor ESRE-bla HeLa (Life Technologies, Carlsbad, CA) containing a beta-lactamase reporter gene under control of the Endoplasmic reticulum Stress Response Element (ESRE) was used to screen Tox21 10K compound library. The cytotoxicity of the Tox21 compound library against the ESRE-bla HeLa cell line was tested in parallel by measuring cell viability using the CellTiter-Glo assay in the same wells.
# Tox21 Assay Protocol Summary: ESRE-bla HeLa cells were dispensed at 1,500 cells/6 uL of assay medium per well into black wall/clear-bottom 1536-well plates using a Multidrop Combi (ThermoFisher Scientific, Waltham, MA) dispenser. After the assay plates were incubated at 37 C and 5% CO2 for an overnight, 23 nL of compounds dissolved in DMSO, positive controls or DMSO only was transferred to the assay plate by a Pintool station (Kalypsys, San Diego, CA). The assay plates were incubated at 37 C and 5% CO2 for 5 hr. One uL of LiveBLAzer B/G FRET substrate (Life Technologies) was added using a FRD (Flying Reagent Dispenser, Aurora Discovery, San Diego, CA) and the plates were incubated at room temperature for 2 hr. Fluorescence intensity (405 nm excitation, 460 nm and 530 nm emissions) was measured using an Envision plate reader (PerkinElmer, Shelton, CT). For cytotoxicity, 4 ul/well of CellTiter-Glo reagent was added into the assay plates using an FRD. After 30 min incubation at room temperature, the luminescence intensity was measured using a ViewLux plate reader (PerkinElmer).
# On the % scale 0 is the no-effect control and ±100 the full control effect.
Structure (SMILES),outcome,"activity change, negative = cytotoxicity"
O=S(=O)(O)c1ccc(Cl)cc1,inactive,
COc1cc(C(=O)NC2CCCNC2)cc(OC)c1OC (stereo not given),inactive,
CCc1ccc(CC)cc1,inactive,
Cc1nnc(C(=O)NC(C)(C)c2nc(C(=O)NCc3ccc(F)cc3)c(O)c(=O)n2C)o1,inactive,
CCOC(=O)[C@H](CCc1ccccc1)N[C@H]1CS[C@H](c2cccs2)CN(CC(=O)O)C1=O,inactive,
CCCCOCCCC,inactive,
Cc1cc(C)c(C)c(C)c1,inactive,
CCCC[O][Al]([O]CCCC)[O]CCCC,inactive,
O=C(O)CCCCCCCCCC(=O)O,inactive,
C[C@@H]1NC(=O)[C@@H](N)CNC(=O)[C@H](C2CCNC(N)=N2)NC(=O)/C(=C/NC(N)=O)NC(=O)[C@H](CNC(=O)C[C@@H](N)CCCN)NC1=O (stereo not given in full),,13.9% [at 0.628 µM]
CC(=O)SCC(CC(=O)c1ccc(C)cc1)C(=O)O (stereo not given),inactive,
O=C[C@@H](O)[C@H](O)[C@H](O)CO,inactive,
C/C(=N\O)c1ccc(OCC(=O)N2CCCCC2)cc1,inactive,
CC(CC(=O)Cl)CC(C)(C)C (stereo not given),inactive,
O=C1Nc2ccccc2C1=O,inactive,
CC/C=C\CCOC(=O)c1ccccc1,inactive,
CC(=O)Oc1ccc(C(C)=O)cc1,inactive,
O=c1[nH]c(=O)c2cn[nH]c2[nH]1,inactive,
CCCc1ccc(O)c(OC)c1,inactive,
CC1=C(O)C(=O)CO1,inactive,

Structure (SMILES),outcome,"activity change, negative = cytotoxicity"
CCO[Si](CC(C)C)(OCC)OCC,inactive,
CCOC(=O)CC,inactive,
CC(=O)OCC(=O)[C@@]1(O)CC[C@H]2[C@@H]3CCC4=CC(=O)C=C[C@]4(C)[C@H]3[C@@H](O)C[C@@]21C,inactive,
CCCCCCCOC(C)=O,inactive,
Cc1ccc2ccccc2n1,inactive,
O=S(=O)(O)CC(O)CCl (stereo not given),inactive,
C=C(C)C(=O)OCCCC,inactive,
CC(O)CCCCn1c(=O)c2c(ncn2C)n(C)c1=O (stereo not given),inactive,
CCCCC(CC)CCC(CC(C)C)OS(=O)(=O)O (stereo not given),inactive,
Cc1cc(C)c(N)c(Cl)c1,inactive,
CC(C)(C)C(=O)NCCCC(=O)O,inactive,
CN1CCN(C(=O)C2CCCCC2)CC1,inactive,
CC1(C)C(=O)C(C)(C)C1=O,inactive,
O=C1c2ccccc2C(=O)N1CO,inactive,
CCCCCCCCCCCC(C)=O,inactive,
CC/C=C/CCCCCCCCCCOC(C)=O,inactive,
CCN1CCN(C(=O)N[C@@H](C(=O)N[C@@H]2C(=O)N3[C@@H]2SC(C)(C)[C@H]3C(=O)O)c2ccccc2)C(=O)C1=O,inactive,
CCCCNCC,inactive,
COc1cc(S(N)(=O)=O)cc(C(=O)O)c1OC,inactive,
CC(C)OCCO,inactive,

# From PubChem BioAssay (Tox21)
